Rango-impB inh: qHTS Assay for Inhibitors of Rango (Ran-regulated importin-beta cargo) - Importin beta complex formation; 0.031% of 340,000 active; Potency, µM (highest dose often 92.2 µM); Importin subunit beta-1 (Homo sapiens), Q14974; Rango CFP/YFP FRET sensor + importin beta, 45 min; also: nearly all actives have a fitted effect of over 15% in size
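FRET biosensor (snurportin 1 IBB flanked by EYFP and cerulean), 50 nM, with compound 5 min, then 0.125 microM importin beta in PBS, 1 mM DTT, 0.02% Tween-20, 0.1% BSA. CFP/YFP ratio read after 45 min at room temperature; pre-read flags interference.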
hERG WT inh: qHTS for Inhibitors of KCHN2 3.1: Wildtype qHTS; Voltage-gated inwardly rectifying potassium channel KCNH2 (Homo sapiens), Q12809; U2OS, BacMam KCNH2, thallium flux FluxOr; hits give low values; activity change, % at 1.84 µM; 0.37% of 340,000 active;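 active = maximum activity change below -70%; inconclusive = maximum activity change between -70% and -50%; inactive = maximum activity change above -50%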
Target sequence (Q12809 whole entry, looked up): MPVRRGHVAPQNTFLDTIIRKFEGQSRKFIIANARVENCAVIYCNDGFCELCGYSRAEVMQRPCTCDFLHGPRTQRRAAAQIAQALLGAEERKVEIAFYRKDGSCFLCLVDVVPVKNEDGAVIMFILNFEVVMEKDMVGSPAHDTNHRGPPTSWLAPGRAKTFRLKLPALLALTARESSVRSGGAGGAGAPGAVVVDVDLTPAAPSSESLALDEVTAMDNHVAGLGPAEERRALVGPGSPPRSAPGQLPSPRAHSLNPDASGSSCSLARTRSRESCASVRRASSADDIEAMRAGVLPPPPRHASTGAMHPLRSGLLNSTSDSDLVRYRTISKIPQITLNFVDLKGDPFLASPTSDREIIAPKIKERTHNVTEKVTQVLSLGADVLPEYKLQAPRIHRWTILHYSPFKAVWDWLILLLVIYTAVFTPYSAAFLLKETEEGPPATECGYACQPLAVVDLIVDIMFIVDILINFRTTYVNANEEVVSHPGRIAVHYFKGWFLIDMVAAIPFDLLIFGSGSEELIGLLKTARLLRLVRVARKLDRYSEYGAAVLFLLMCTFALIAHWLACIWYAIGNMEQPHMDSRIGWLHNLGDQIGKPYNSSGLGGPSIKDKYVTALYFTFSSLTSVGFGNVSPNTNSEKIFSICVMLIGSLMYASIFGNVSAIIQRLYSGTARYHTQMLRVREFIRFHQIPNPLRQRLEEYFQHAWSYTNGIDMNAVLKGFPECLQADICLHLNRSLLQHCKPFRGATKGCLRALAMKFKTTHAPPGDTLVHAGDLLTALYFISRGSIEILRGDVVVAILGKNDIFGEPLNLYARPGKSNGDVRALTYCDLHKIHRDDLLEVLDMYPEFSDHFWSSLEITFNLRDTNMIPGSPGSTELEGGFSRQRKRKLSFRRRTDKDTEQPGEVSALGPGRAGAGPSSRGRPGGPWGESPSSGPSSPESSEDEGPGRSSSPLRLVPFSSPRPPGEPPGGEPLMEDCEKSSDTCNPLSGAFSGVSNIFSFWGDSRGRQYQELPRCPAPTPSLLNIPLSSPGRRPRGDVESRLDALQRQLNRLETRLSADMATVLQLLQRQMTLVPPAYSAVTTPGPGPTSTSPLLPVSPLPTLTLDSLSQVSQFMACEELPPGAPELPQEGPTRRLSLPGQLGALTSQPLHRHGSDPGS
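U2OS cells transduced with wild-type KCNH2 virus are loaded with FluxOr dye for 45 min, and thallium flux is measured in kinetic reads before and after stimulation buffer. Rate constants are normalized to DMSO controls.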
Rango dissoc inh: qHTS Assay for Inhibitors of RanGTP induced Rango (Ran-regulated importin-beta cargo) - Importin beta complex dissociation; Potency, µM (highest dose often 46.1 µM); 0.071% of 340,000 active; Biochemical FRET Rango-importin beta, RanGTP-induced dissociation; also: nearly all actives have a fitted effect of over 45% in size
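Compounds preincubate 5 min with complex of recombinant Rango and importin beta in PBS with 1 mM DTT. Ran (0.6 uM) loaded with 2 mM GTP plus 0.2 uM RCC1 starts dissociation; FRET is recorded 45 min later.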
KCNH2 3.1 inh: qHTS for Inhibitors of KCHN2 3.1: Mutant qHTS; U2OS KCNH2 3.1, thallium flux FluxOr; hits give low values; activity change, % (tested at about 1.8 µM); 0.95% of 340,000 active; AID 720553, 2013;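 active = maximum activity change below -70%; inconclusive = maximum activity change from -70% to -50%; inactive = maximum activity change above -50%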;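 also: thallium influx rate constant from kinetic fluorescence after stimulation buffer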
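Virally transduced U2OS (3.1 isoform, 4 h infection in dark at RT) → overnight 37 C → FluxOr + Red40 in HBSS/HEPES, 45 min → stimulation buffer, 2 min kinetic read → rate constant vs DMSO controls.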
Each line names hits and unclear results; the compound was inactive in the other large screens; [ ] = remark or other dose. In the library only some 1.3% were active in any assay of this set; here they are far more common. Unless noted, calls follow the shape of the full dose curve.

COc1ccc(/C=N/NC(=O)c2nc(-c3ccccc3)cc(-c3ccccc3)n2)cc1	KCNH2 3.1 inh -87.5
O=C(Nc1nncs1)c1cc(-c2ccco2)nc2ccccc12	hERG WT inh -73
O=C(CCCC(=O)N(CC(=O)NC1CCCCC1)c1ccccc1F)Nc1ccccn1	none
Clc1ccccc1OCCCCN1CCCCC1	none
CCN1CCc2c(sc(NC(=O)Nc3ccc(Cl)c(Cl)c3)c2C(N)=O)C1	Rango-impB inh inconclusive, hERG WT inh -132.9, Rango dissoc inh inconclusive, KCNH2 3.1 inh -118.8
CCc1ccc2[nH]c(C(=O)N(C)c3ccc(F)cc3F)cc2c1	KCNH2 3.1 inh -71
CCCCn1nnnc1SCC(=O)NC1CCCCC1	hERG WT inh -123
NS(=O)(=O)c1ccc(CNC(=O)c2cc(-c3ccccc3)nc3ccccc23)cc1	none
CCN(CC)c1ccc(/C=C/C(=O)C2C(=O)C=C(C)OC2=O)cc1 (centres undefined)	Rango-impB inh inconclusive, hERG WT inh inconclusive, Rango dissoc inh inconclusive, KCNH2 3.1 inh -78
COC(=O)CN1C(=O)[C@H]2[C@@H](/C=C/c3ccccc3)N3C(=O)CN(Cc4ccccc4)C(=O)[C@@]3(C)[C@H]2C1=O	none
O=C(O)CNC(=O)C1(NC(=O)OCc2ccccc2)CCCC1	none
CN(C)CC(O)COC(c1ccc(Cl)cc1)c1ccc(Cl)cc1 (centres undefined)	KCNH2 3.1 inh -88
O=C(NCCC(=O)N(Cc1ccco1)Cc1cccs1)c1ccc(Br)cc1	none
CCc1cc2c(-c3ccccc3)cc(=O)oc2cc1OC(=O)c1cccs1	Rango-impB inh inconclusive, Rango dissoc inh 5.2µM
CC1CCN(CCOCCOc2ccc(Br)cc2Cl)CC1	Rango-impB inh inconclusive, KCNH2 3.1 inh inconclusive
O=C(CSc1nc2ccccc2c(=O)n1CCCN1CCOCC1)Nc1ccc(F)c(Cl)c1	none
COC(=O)c1cccc2c1-c1ccccc1/C2=N\NC(N)=O	hERG WT inh -147, KCNH2 3.1 inh -190
CCOc1ccc2nc(NC(=O)CN3CCC(n4nnc5cc(C(F)(F)F)ccc54)CC3)sc2c1	KCNH2 3.1 inh -79.0
CCC1Sc2ccc(S(=O)(=O)N3CCN(c4ccccc4)CC3)cc2NC1=O (centres undefined)	none
CC(=O)Nc1sc(/C(C#N)=C\c2cccc(Cl)c2)nc1-c1ccc(C)cc1	Rango-impB inh inconclusive, Rango dissoc inh inconclusive, KCNH2 3.1 inh -70
O=c1[nH]ncc(N2CCCCCC2)c1Cl	KCNH2 3.1 inh -100
CCN(CC)CCCN(C(=O)c1ccc(F)cc1)c1nc(-c2ccc(OC)cc2)cs1	KCNH2 3.1 inh inconclusive
O=C(COc1ccccc1)N=C1SC2CS(=O)(=O)CC2N1c1ccccc1F (centres undefined)	none
Cc1oc(-c2ccc(Cl)cc2)nc1CN1CCC(C(=O)N2CCc3ccccc3C2)CC1	hERG WT inh inconclusive, KCNH2 3.1 inh -78.2
c1cc(C2CCCCC2)ccc1Oc1nc(N2CCOCC2)nc(N2CCOCC2)n1	KCNH2 3.1 inh -71
O=C(/C=C/c1ccccc1)N1CCN(C(=O)c2ccco2)CC1	KCNH2 3.1 inh -96.3
Cc1oc(-c2cccc(Cl)c2)nc1CN1CCC(C(=O)NCc2ccco2)CC1	none
COc1ccc(OCc2nnc(SCC(=O)N3CCCc4ccccc43)n2-c2ccc(C)cc2)cc1	KCNH2 3.1 inh -83
COc1cc(CC(=O)N2CCN(S(=O)(=O)c3ccc(C(C)C)cc3)CC2)cc(OC)c1OC	none (no result: Rango-impB inh, Rango dissoc inh)
COc1ccc(NC(=O)COC(=O)CCCC2=NS(=O)(=O)c3ccccc3N2)cc1	none
OC1CCCN(CC(O)COc2ccc(-c3ccccc3)cc2)C1 (centres undefined)	KCNH2 3.1 inh -72
CC1CCCC(NC(=O)NC(=O)COC(=O)C2=NN(c3ccccc3)C(=O)CC2)C1C (centres undefined)	none
Clc1ccc(Cl)c(OCCCCNCc2ccccc2)c1	KCNH2 3.1 inh -93
CCOc1ccccc1C1c2[nH]c3ccccc3c2C[C@H]2C(=O)N(C3CCN(Cc4ccccc4)CC3)CC(=O)N12 (some centres undefined)	hERG WT inh -94, KCNH2 3.1 inh -102
CN1/C(=C/C(=S)NC(=O)C2(C)CC2(Cl)Cl)C(C)(C)c2ccccc21 (centres undefined)	Rango-impB inh inconclusive, Rango dissoc inh 0.52µM[inhibitor]
CC1CN(CC(O)COC(c2ccc(Cl)cc2)c2ccc(Cl)cc2)CC(C)O1 (centres undefined)	hERG WT inh inconclusive, KCNH2 3.1 inh -76
C=CCN([C@H](C(=O)OC)C(C)C)S(=O)(=O)CCNCc1ccccc1	none
CC[C@@H](C)[C@H](NC(=O)OCc1ccccc1)c1nnc([C@@H](NC(=O)OCc2ccccc2)[C@@H](C)CC)o1	KCNH2 3.1 inh -86
COC(=O)C1=C(C)N(c2cc(C)cc(C)c2)/C(=C/c2ccco2)C1=O	none
O=C(NCCCn1ccnc1)/C(=C\c1cccs1)NC(=O)c1ccccc1	none
CC(CC(=O)OCC(=O)NCc1ccc(Cl)cc1)c1ccccc1 (centres undefined)	none
COC(=O)c1ccc(C2c3[nH]c4ccccc4c3C[C@H]3C(=O)N(C4CCN(Cc5ccccc5)CC4)CC(=O)N23)cc1 (some centres undefined)	KCNH2 3.1 inh -80
COc1ccc(NC(=O)CC(C)NCCCN2CCCC2=O)cc1 (centres undefined)	hERG WT inh -333
Cc1ccccc1NC(=O)CCN1CCN(C/C=C/c2ccccc2)CC1	KCNH2 3.1 inh -85
O=C(/C=C/c1ccc(Cl)cc1)Nc1ccc(N2CCCCC2)cc1	none
Cc1ccccc1OCCN1CCC(Cc2ccccc2)CC1	none
O=C(CCNc1cccc(Cl)c1)c1cccs1	KCNH2 3.1 inh -70
C[C@H](CO)N1C[C@H](C)[C@H](CN(C)S(=O)(=O)c2ccc(Cl)cc2)OCc2cnnn2CCCC1=O	none (no result: Rango-impB inh, Rango dissoc inh)
O=[N+]([O-])c1ccc(CN2CCN(c3ccc([N+](=O)[O-])cc3)CC2)cc1	Rango-impB inh inconclusive, hERG WT inh -73
Nc1ncnc2c1ncn2[C@@H]1O[C@H](CNCc2ccccc2OC2OC(CO)C(O)C(O)C2O)[C@@H](O)[C@H]1O (some centres undefined)	none
O=C(CSc1nc2ccccc2c(=O)n1-c1ccccc1F)Nc1ccc2c(c1)CCC2	none
O=C(NCCc1ccc2c(c1)OCCO2)c1cc(S(=O)(=O)N2CCCC2)ccc1Br	none
CC1CCCN(CCCOc2ccc(Br)cc2Cl)C1 (centres undefined)	KCNH2 3.1 inh -105
COc1ccc(NC(=O)C2CCN(S(=O)(=O)c3cccc4nonc34)CC2)cc1OC	none
CCOC(=O)C1(Cc2cccc(F)c2)CCN(Cc2cnc(C)s2)CC1	none
COc1ccc([C@H]2C[C@@H](O)[C@H](n3cc(COC(=O)c4ccccc4)nn3)CN2C(=O)C2CCCCC2)cc1	none (no result: Rango-impB inh, Rango dissoc inh)
CCOC(=O)C1(CCCc2ccccc2)CCN(Cc2nccn2CC)CC1	KCNH2 3.1 inh -93
CC[C@]12CCCN3CCc4c(n(c5ccccc45)C(=O)C1)[C@@H]32	KCNH2 3.1 inh inconclusive
COc1ccc(NC(=O)NCCCN2CCCC2=O)cc1	none
Cn1nnnc1SCC(=O)NC1CCCCC1	Rango dissoc inh inconclusive

Source: PubChem
